From PubChem BioAssay (NCATS)
Results filed as inconclusive are left out. Activity calls are given as the source filed them. Unless noted, calls follow the shape of the dose curve; as a rule, active = well fitted curve in the direction sought with a large enough effect; inconclusive = small, poorly fitted or top-dose-only effect, or another doubt; inactive = no such curve, though single readings can be large; an effect the other way counts as inactive or inconclusive.

What was measured:
[1] = Cell Viability - BJ (AID 421; calls by dose curve;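 also: potency is read from the fitted curve at half-maximal effect; cells exposed to compound for 40 hours at 37 °C before readout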); conditions: BJ fibroblast viability, qHTS
Outline: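 Quantitative HTS: ATP depletion in BJ cells after 40 hr compound exposure in complete culture medium, detected with CellTiter-Glo; AC50 from standard Hill fits.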

[2] = Cell Viability - Jurkat (AID 426;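 active = dose-dependent loss of cell ATP signal giving a full or clear fitted curve, ranked by lower potency value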;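 also: potency is read from the fitted curve at half-maximal effect; cells exposed to compound for 40 hours at 37 °C before ATP read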); conditions: qHTS
Outline: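 Seed 5000 Jurkat E6-1 cells/well; add compound; incubate 40 hr at 37 °C; add CellTiter-Glo; wait 20 min at room temperature; read luminescence. Fit concentration-response with Hill equation for AC50.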

[3] = Cell Viability - Hek293 (AID 427;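 active = compounds whose dose-response curve shows a full or clear partial loss of cell viability, called from curve shape rather than a numeric limit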;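 also: potency is read from the fitted curve at half-maximal effect; cells exposed to compound for 40 hours at 37 °C before reading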); conditions: qHTS
Outline: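 AC50 values derive from Hill-modelled concentration-response of ATP-based luminescence, normalized between DMSO-only and 100 uM tamoxifen controls. Cells were exposed in complete culture medium for 40 hr at 37 °C before detection.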

[4] = Cell Viability - HepG2 (AID 433; calls by dose curve;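 also: potency is read from the fitted curve at half-maximal effect; cells exposed to compound for 40 hours; potency for ATP loss meaning cytotoxicity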); conditions: qHTS
Outline: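 Cytotoxicity read as ATP loss (CellTiter-Glo luminescence) after 40 hr compound exposure of HepG2, 1500 cells/well, 37 °C. AC50 by Hill equation; 0% set by DMSO, 100% inhibition by 100 uM tamoxifen.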

[5] = Cell Viability - MRC5 (AID 434; calls by dose curve;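 also: potency is read from the fitted curve at half-maximal effect; cells exposed to compound for 40 hours at 37 °C; potency reflects cytotoxicity seen as loss of intracellular ATP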); conditions: MRC5 lung fibroblast viability, qHTS
Outline: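 qHTS cytotoxicity in human lung fibroblast MRC5 cells; 40 hr treatment, 37 °C; cellular ATP by luciferase luminescence; DMSO = 0%, 100 uM tamoxifen = 100% inhibition; Hill-fit AC50.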

[6] = Cell Viability - SK-N-SH (AID 435; calls by dose curve; also: potency is read from the fitted curve at half-maximal effect); conditions: SK-N-SH neuroblastoma cell viability qHTS
Outline: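 qHTS cytotoxicity: CellTiter-Glo ATP luminescence after 40 h compound exposure of human neuroblastoma SK-N-SH cells at 37 °C. AC50 derived by Hill-equation fitting, with DMSO as basal and 100 uM tamoxifen as full inhibition.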

[7] = biological target: Mitogen-activated protein kinase 10 (Mus musculus) (UniProt Q61831); assay: JNK3 AlphaScreen Assay (AID 530; active = well fitted curve in either direction with a large enough effect, not every such curve was filed as active;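 also: kinase came from lysate of stimulated human HepG2 cells; signal reports phosphorylation of biotinylated GST-cJun 1-79 at Ser73 with 10 µM ATP; % is scaled to controls: 0 for no effect and ±100 for the full control effect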)
Outline: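 Room-temperature AlphaScreen kinase assay; pre-activated HepG2 lysate as JNK3 source, biotin-GST-cJun(1-79) substrate, 10 uM ATP, compound 15 min preincubation.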

[8] = Cell Viability - NIH 3T3 (AID 541); conditions: NIH 3T3 cell viability, qHTS; activity change, negative = cytotoxicity: at 92.2 µM (top of the series);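 also: cells exposed to compound for 40 hours; plate controls were DMSO alone for no effect and tamoxifen positive control for full effect; nearly all actives have a fitted effect of over 25% in size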
Outline: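 AC50 values reflect concentration-dependent loss of intracellular ATP in NIH 3T3 cells after 40 hr treatment in complete culture medium, quantified by luciferase-based luminescence.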

[9] = Cell Viability - HUV-EC-C (AID 542);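 also: cells exposed to compound for 40 hours; % is scaled to controls: 0 for no effect and ±100 for the full control effect; nearly all actives have a fitted effect of over 35% in size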
Outline: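 Decrease in cellular ATP, quantified by luciferase luminescence, reflects toxicity in normal human vascular endothelial HUV-EC-C cells given compound for 40 hr in complete culture medium. Values are AC50s from concentration-response curves.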

[10] = Cell Viability - Renal Proximal Tubule (AID 545); conditions: renal proximal tubule cells viability; activity change, negative = cytotoxicity: at 91.7 µM (top of the series) unless noted;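 also: cells exposed to compound for 40 hours; nearly all actives have a fitted effect of over 40% in size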
Outline: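 Viability taken as intracellular ATP (CellTiter-Glo luminescence) after 40 hr, 37 °C compound treatment of primary proximal tubule cells from rat kidney, 1000 cells/well; Hill-equation fits of qHTS concentration-response data gave AC50.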

[11] = Cell Viability - Mesenchymal (AID 546); conditions: mesenchymal cells viability, qHTS; activity change, negative = cytotoxicity: at 91.7 µM (top of the series);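 also: cells exposed to compound for 40 hours before reading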
Outline: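 AC50 values reflect the drop in intracellular ATP in a human kidney mesenchymal line derived from normal glomeruli. Treatment lasts 40 hr at 37 °C in complete medium, and the signal comes from CellTiter-Glo luminescence.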

[12] = Cellular Toxicity (caspase-3) HUV-EC-C (AID 656)
Outline: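 Luminescent Caspase-Glo 3/7 readout after 16 h, 37 °C compound exposure of HUV-EC-C endothelial cells, 1000 per well, complete medium. AC50 derived by Hill fitting, with DMSO as baseline and 100 uM tamoxifen as full activation.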

[13] = Cellular Toxicity (caspase-3) SHSY5Y (AID 657)
Outline: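 Luminescent Caspase-Glo 3/7 read-out, 1 hr room temperature, follows 16 hours of compound treatment of SH-SY5Y cells at 37 °C. Normalization: DMSO basal, 10 uM staurosporine as 100%; AC50 values from Hill-equation concentration-response fits.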

[14] = Cellular Toxicity (caspase-3) MRC-5 (AID 659);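 also: 0% = DMSO basal and 100% = 10 µM staurosporine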
Outline: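 Concentration-dependent caspase 3/7 activation is measured in human normal lung fibroblasts (MRC-5) following 16-hour treatment. AC50 values come from standard Hill-equation modeling of luminescence normalized to DMSO and 10 uM staurosporine.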

[15] = Cellular Toxicity (caspase-3) Mesangial (AID 660); conditions: Potency: caspase-3 activation;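 also: combined caspase 3 and 7 activity read by Caspase-Glo luminescence; cells exposed to compound for 16 h before the caspase read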
Outline: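 Concentration-response qHTS: compound-induced rise in caspase 3/7 luminescence in human mesangial cells after 16 h, normalized to DMSO and 100 uM tamoxifen controls.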

[16] = Cellular Toxicity (caspase-3) H-4-II-E (AID 663); conditions: H-4-II-E rat hepatoma, scaled: DMSO 0%, 100 µM tamoxifen 100%; at 92.2 µM (top of the series)
Outline: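 Apoptosis induction is scored as increased luminescence from caspase 3/7 substrate cleavage in rat hepatoma H-4-II-E cells exposed to compound for 16 hr. Activity is scaled between DMSO and 100 uM tamoxifen.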

[17] = Cellular Toxicity (caspase-3) Hek293 (AID 664); conditions: HEK293 caspase-3 activation, DMSO = 0%, 100 µM tamoxifen = 100%; at 92.2 µM (top of the series);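 also: cells exposed to compound for 16 h at 37 °C before readout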
Outline: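 Activation of caspase-3/7 is measured as increased luminescence from cleaved peptide-aminoluciferin substrate in HEK293 cells treated 16 hours at 37 °C. AC50 values come from Hill-equation fits of concentration-response data.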

[18] = Cellular Toxicity (caspase-3) N2a (AID 665);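 also: compound exposure lasted 16 h at 37 °C before readout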
Outline: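 Plated mouse neuroblastoma N2a cells received titrated compounds for 16 h in complete medium. Caspase activity was then detected with a peptide-aminoluciferin luminescent reagent.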

[19] = Cellular Toxicity (caspase-3) NIH 3T3 (AID 666);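 also: caspase signal read after 16 h compound exposure; 0% = DMSO basal and 100% = 100 µM tamoxifen stimulation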
Outline: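 Concentration-response qHTS in NIH 3T3 mouse fibroblasts scores caspase-3/7 activation as rising luminescence after 16 hr compound exposure. Signals are scaled between DMSO-only and 100 uM tamoxifen.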

[20] = Cellular Toxicity (caspase-3) Renal Proximal Tubule (AID 667); conditions: renal proximal tubule cells; at 91.7 µM (top of the series) unless noted;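 also: cells exposed to compound for 16 hours at 37 °C before detection; 0% = DMSO basal and 100% = 10 µM staurosporine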
Outline: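 Caspase 3/7 activation measured by luminescent aminoluciferin release in primary rat proximal tubule cells after 16 hr compound exposure at 37 °C. AC50 from Hill-fitted concentration-response, scaled between DMSO and 10 uM staurosporine.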

[21] = biological target: Cytochrome P450 3A4 (Homo sapiens) (UniProt P08684); assay: qHTS Assay for Inhibitors and Substrates of Cytochrome P450 3A4 (AID 884); also: % is scaled to controls: 0 for no effect and ±100 for the full control effect; nearly all actives have a fitted effect of over 50% in size
Outline: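 20 nM human CYP3A4 with 25 uM Luciferin-PPXE (at KM) in 200 mM KPO4, preincubated 10 min with compound; NADPH regeneration started a 60 min RT reaction. Luciferin detected by luminescence, normalized to 57 uM ketoconazole as full inhibition.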

[22] = Cell Viability - LYMP2-001 (AID 921); also: potency is read from the fitted curve at half-maximal effect; nearly all actives have a fitted effect of over 70% in size
Outline: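 Cellular ATP loss read by luciferase luminescence after 24 h compound exposure at 37 C in complete medium. LYMP2-001 lymphoblastoid cells, 2500/well; qHTS concentration-response data fitted with Hill equation for AC50.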

[23] = MultiTox-Fluor Cytotoxicity Assay - LYMP1-001 - Dead Cells (AID 946);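 also: 0% = DMSO and 100% = tetraoctylammonium bromide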
Outline: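 In this qHTS, 15 uM tetraoctylammonium bromide defined 100% and DMSO defined basal activity. Lymphoblastoid cells (LYMP1-001, 2500 per well) received compound for 16 hr at 37 C before a fluorogenic dead-cell substrate readout at 485/520 nm.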

[24] = MultiTox-Fluor Cytotoxicity Assay - LYMP1-001 - Live Cells (AID 947);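 also: 0% = DMSO only and full inhibition = tetraoctylammonium bromide control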
[25] = Cell Viability - LYMP1-002 - Assay at 16 hr (AID 948);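 also: 0% = DMSO alone and full effect = 92 µM tetraoctylammonium bromide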
Outline: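 ATP luminescence (CellTiter-Glo) was measured after 16 hr compound exposure at 37 C of 2500 lymphoblastoid LYMP1-002 cells per well. Concentration-response curves were fitted with the Hill equation to give AC50.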

[26] = MultiTox-Fluor Cytotoxicity Assay - LYMP1-002 - Live Cells (AID 955); also: % is scaled to controls: 0 for no effect and ±100 for the full control effect
Outline: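 Cytotoxicity in the human lymphoblastoid line LYMP1-002 is measured as loss of live-cell protease activity after 16 h treatment in complete culture medium. AC50 is derived from Hill-equation fits of qHTS concentration-response data.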

[27] = MultiTox-Fluor Cytotoxicity Assay - LYMP1-002 - Dead Cells (AID 960);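 also: 0% = DMSO and 100% = tetraoctylammonium bromide; nearly all actives have a fitted effect of over 60% in size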
Outline: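 Acute cytotoxicity in a human lymphoblastoid line is scored as rising dead-cell protease signal after 16 hr exposure at 37 C, measured fluorometrically (485/520).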

[28] = MultiTox-Fluor Cytotoxicity Assay - LYMP1-003 - Dead Cells (AID 961);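 also: 0% = DMSO and 100% = tetraoctylammonium bromide; nearly all actives have a fitted effect of over 70% in size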
Outline: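 Acute toxicity is scored as increased dead-cell protease activity in human lymphoblastoid LYMP1-003 cells after 16 h compound exposure in complete culture medium. Activity is normalized to DMSO basal and 15 uM tetraoctylammonium bromide as full response.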

[29] = MultiTox-Fluor Cytotoxicity Assay - LYMP1-003 - Live Cells (AID 962);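 also: 0% = DMSO only and full loss = 92 µM tetraoctylammonium bromide; cytotoxic hits lower the live-cell protease signal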
Outline: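 Cells plated at 2500 per well and incubated 5 hr; compounds added and incubated 16 hr at 37 C; MultiTox-Fluor reagent added for 60 min at room temperature; fluorescence of liberated AFC measured at 405/510 nm.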

[30] = Cell Viability - LYMP1-003 - Assay at 24 hr (AID 963);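 also: plate controls were DMSO only for no effect and tetraoctylammonium bromide positive control for full effect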
Outline: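 Acute toxicity in LYMP1-003 lymphoblastoid cells: 24 hr compound treatment at 37 C, ATP measured with CellTiter-Glo after 30 min at room temperature. AC50 derived by fitting the Hill equation to qHTS titrations.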

[31] = Cell Viability - LYMP1-003 - Assay at 40 hr (AID 964); also: % is scaled to controls: 0 for no effect and ±100 for the full control effect; nearly all actives have a fitted effect of over 60% in size
Outline: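 This qHTS cytotoxicity screen treats human lymphoblastoid cells (LYMP1-003) with compounds for 40 hr and quantifies cellular ATP via luciferase luminescence.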

[32] = Cell Viability - LYMP2-005 (AID 967);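 also: plate controls were DMSO only for no effect and 92 µM tetraoctylammonium bromide control for full effect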
Outline: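 LYMP2-005 human lymphoblastoid cells (2500/well) were treated with compounds for 24 h at 37 C. Intracellular ATP was then measured by CellTiter-Glo luminescence after 30 min at room temperature. AC50 values came from Hill-equation fits of qHTS concentration-response data.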

[33] = Cell Viability - LYMP2-009 (AID 968); also: potency is read from the fitted curve at half-maximal effect; nearly all actives have a fitted effect of over 55% in size
[34] = Cell Viability - LYMP2-011 (AID 969); also: potency is read from the fitted curve at half-maximal effect; nearly all actives have a fitted effect of over 60% in size
Outline: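 Acute toxicity is scored as a concentration-dependent drop in intracellular ATP of a human lymphoblastoid line after 24 hr treatment. Values are AC50s modeled with the Hill equation.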

[35] = Cell Viability - LYMP2-013 (AID 970); also: potency is read from the fitted curve at half-maximal effect; nearly all actives have a fitted effect of over 55% in size
Outline: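 Acute toxicity was measured in human lymphoblastoid cells (2500/well) exposed to compound titrations for 24 hr, with ATP luminescence (CellTiter-Glo) as read-out and AC50 fitted by Hill equation.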

[36] = Cell Viability - LYMP2-015 (AID 971); also: potency is read from the fitted curve at half-maximal effect; nearly all actives have a fitted effect of over 55% in size
Outline: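 Acute toxicity was scored as a concentration-dependent drop in intracellular ATP in lymphoblastoid cells after 24 hr compound exposure in complete medium. Detection used CellTiter-Glo luciferase luminescence.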

[37] = Cell Viability - LYMP2-017 (AID 972);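 also: potency is read from the fitted curve at half-maximal effect; cells exposed to compound for 24 hours at 37 °C; nearly all actives have a fitted effect of over 55% in size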
Outline: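 Steps: plate 2500 lymphoblastoid cells per well; incubate 5 hr at 37 C; add compound across a concentration series and incubate 24 hr at 37 C; add CellTiter-Glo and read luminescence after 30 min at room temperature; fit Hill curves for AC50.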

[38] = Cell Viability - LYMP2-019 (AID 973)
Outline: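 Cells plated at 2500/well and allowed 5 hr at 37 C before compound addition. After 24 hr incubation, CellTiter-Glo reagent was added, plates sat 30 min at room temperature, and luminescence was recorded.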

[39] = Cell Viability - LYMP2-021 (AID 974)
Outline: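 Concentration-response cytotoxicity in a human lymphoblastoid line: 24 hr treatment at 37 C in complete culture medium, tetraoctylammonium bromide as positive control, luminescent ATP quantitation as viability measure.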

[40] = Cell Viability - LYMP2-023 (AID 975)
Outline: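 Concentration-dependent drop in intracellular ATP measures acute cytotoxicity in a human lymphoblastoid line treated for 24 hours in complete culture medium. AC50 values are taken from Hill-equation fits of qHTS data.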

[41] = Cell Viability - LYMP2-002 (AID 977)
Outline: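 Cytotoxicity is scored as concentration-dependent loss of cellular ATP in a human lymphoblastoid line after 24 hr compound treatment at 37 C. AC50 is obtained by modelling concentration-response data with the Hill equation.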

[42] = Cell Viability - LYMP2-007 (AID 979)
Outline: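 Acute toxicity is scored as a concentration-dependent fall in intracellular ATP in human lymphoblastoid cells treated 24 hr at 37 C, measured by luciferase luminescence; Hill-equation modelling yields AC50.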

[43] = Cell Viability - LYMP2-008 (AID 980)
Outline: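 Acute cytotoxicity is scored as concentration-dependent loss of cellular ATP in a human lymphoblastoid line after 24 hr treatment at 37 C. ATP is quantified by luciferase luminescence.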

Sequence of Cytochrome P450 3A4 (Homo sapiens) (P08684 whole entry, looked up): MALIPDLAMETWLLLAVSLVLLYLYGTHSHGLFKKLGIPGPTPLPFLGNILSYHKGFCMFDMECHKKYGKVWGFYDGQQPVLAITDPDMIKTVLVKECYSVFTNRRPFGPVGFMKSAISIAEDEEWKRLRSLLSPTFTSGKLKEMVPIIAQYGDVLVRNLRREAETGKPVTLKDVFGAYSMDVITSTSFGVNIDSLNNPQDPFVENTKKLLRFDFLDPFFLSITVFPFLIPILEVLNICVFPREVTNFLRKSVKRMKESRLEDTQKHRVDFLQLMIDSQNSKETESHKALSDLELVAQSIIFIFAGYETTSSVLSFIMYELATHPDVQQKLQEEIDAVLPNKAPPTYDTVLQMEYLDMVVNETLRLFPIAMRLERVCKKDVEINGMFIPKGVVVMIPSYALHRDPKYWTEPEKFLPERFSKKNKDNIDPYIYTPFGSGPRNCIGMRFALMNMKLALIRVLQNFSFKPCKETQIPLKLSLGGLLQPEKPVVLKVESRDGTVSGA

O=[N+]([O-])c1cc(C(F)(F)F)cc([N+](=O)[O-])c1Cl
active: Potency [2] 32.8 µM | activity change, negative = cytotoxicity [8] -150% | Potency [22] 25.1 µM | Potency [33] 31.6 µM | Potency [34] 39.8 µM | Potency [35] 39.8 µM | Potency [36] 31.6 µM | Potency [37] 31.6 µM | Potency [38] 31.6 µM | Potency [39] 31.6 µM | Potency [40] 39.8 µM | Potency [41] 31.6 µM | Potency [42] 39.8 µM | Potency [43] 39.8 µM
inactive: Potency [1] > 92 µM | Potency [3] > 92 µM | Potency [4] > 92 µM | Potency [5] > 92 µM | Potency [6] > 92 µM | outcome [7] | Potency [9] | Potency [10] | Potency [11] | outcome [12] | Potency [13] | outcome [14] | Potency [15] | caspase-3 activation [16] 24.4% | caspase-3 activation [17] -11.2% | outcome [18] | outcome [19] | caspase-3 activation [20] 6.02% [at 91.7 µM, primary cells freshly taken from rat, solvent-only wells 0%, staurosporine 100%] | Potency [21] | Potency [23] | Potency [24] | Potency [25] | Potency [26] | Potency [27] | Potency [28] | Potency [29] | Potency [30] | Potency [31] | Potency [32]
